Over roughly 5,000 sequences, “log2 normalized fluorescence” has its median near 0.089; the highest 2% begin near 0.81. The entries come from a sample that favours the highest values as a whole.
These sequences were tested against MYC (p64);MAX (p21), in MYC:MAX (human;human, UniProt P01106-1;P61244-2 1-439;1-151, |) (assay: protein-binding microarray (anti-MAX antibody); PBM: 15 mM Tris-HCl pH 7.5, 100 mM KCl, 0.075% NP40, 7.5 mM beta-mercaptoethanol, 375 ng/ul BSA, 8 ng/ul poly(dA-dT):(dA-dT), 550 ng complex, 60 min, room tempe; high values mean tight binding). Details: protein: recombinant;recombinant; tags: 6xHis;6xHis; copies: 1;1; label: 3' end of printed strand (linker) attached to glass slide; dsDNA, one strand shown.
Outline: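 For each of ~5000 unique double-stranded 12-nt sequences, spotted in triplicate on a custom Agilent glass array, binding of His-tagged human MYC:MAX or MAX:MAX dimers is reported as log2 normalized fluorescence. The dimers (550 ng, E. coli-expressed) were incubated for 60 min at room temperature in Tris-KCl buffer, pH 7.5, with NP40, BSA and poly(dA-dT) competitor. Detection used anti-MAX and secondary antibodies with a 543 nm scan.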

MYC (p64);MAX (p21), in MYC:MAX, sequence (P01106 16-454, chain 1 of 2): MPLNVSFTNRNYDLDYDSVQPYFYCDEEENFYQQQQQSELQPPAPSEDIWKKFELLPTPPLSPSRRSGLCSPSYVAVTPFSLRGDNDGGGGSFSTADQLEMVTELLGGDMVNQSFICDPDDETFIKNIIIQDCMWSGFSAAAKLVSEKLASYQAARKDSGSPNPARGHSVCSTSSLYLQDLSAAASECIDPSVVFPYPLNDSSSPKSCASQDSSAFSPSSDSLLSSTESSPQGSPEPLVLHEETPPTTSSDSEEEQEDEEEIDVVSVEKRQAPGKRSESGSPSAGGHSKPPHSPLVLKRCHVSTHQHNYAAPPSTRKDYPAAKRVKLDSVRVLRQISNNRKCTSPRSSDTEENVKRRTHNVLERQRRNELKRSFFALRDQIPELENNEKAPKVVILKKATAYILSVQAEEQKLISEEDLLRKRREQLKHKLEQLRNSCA
MYC (p64);MAX (p21), in MYC:MAX, sequence (P61244 other isoform, or with tags, fused parts or gaps |, chain 2 of 2): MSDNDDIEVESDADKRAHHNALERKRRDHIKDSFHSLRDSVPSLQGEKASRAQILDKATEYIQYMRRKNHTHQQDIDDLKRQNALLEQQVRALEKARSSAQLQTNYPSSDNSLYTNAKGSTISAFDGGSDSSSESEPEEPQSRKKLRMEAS

Row | Sequence | binding signal
1 | CCGGCTGACACGTCTTATTAATAGCTAAGATTACTATATCGACG | 0.308 log2 normalized fluorescence
2 | CCGGCGTTCACGTGGTATTAATAGCTAAGATTACTATATCGACG | 0.664 log2 normalized fluorescence
3 | CCGGCGCGCACGTGGTATTAATAGCTAAGATTACTATATCGACG | 0.813 log2 normalized fluorescence
4 | CCGGCTCACGATGGGGCTTAATAGCTAAGATTACTATATCGACG | 0.398 log2 normalized fluorescence
5 | CCGGCTGGCACCCGGTATTAATAGCTAAGATTACTATATCGACG | 0.242 log2 normalized fluorescence
6 | CCGGCTGAAATAGTGTATTAATAGCTAAGATTACTATATCGACG | 0.0457 log2 normalized fluorescence
7 | CCGGCTGAACGGACGTATTAATAGCTAAGATTACTATATCGACG | 0.0519 log2 normalized fluorescence
8 | CCGGCTGAGTTGTGGTATTAATAGCTAAGATTACTATATCGACG | 0.0821 log2 normalized fluorescence
9 | CCGGCAGAGAACGATGTTTAATAGCTAAGATTACTATATCGACG | 0.248 log2 normalized fluorescence
10 | CCGGCTGACGATCAGTATTAATAGCTAAGATTACTATATCGACG | -0.0317 log2 normalized fluorescence
11 | CCGGCTGACCTTGAGTATTAATAGCTAAGATTACTATATCGACG | 0.204 log2 normalized fluorescence
12 | CCGGCTGAATCTTGGTATTAATAGCTAAGATTACTATATCGACG | -0.0321 log2 normalized fluorescence
13 | CCGGCTTACACGTGGTATTAATAGCTAAGATTACTATATCGACG | 0.847 log2 normalized fluorescence
14 | CCGGCTGACCCGTGGTTTTAATAGCTAAGATTACTATATCGACG | 0.466 log2 normalized fluorescence
15 | CCGGCTGACACGCGAGATTAATAGCTAAGATTACTATATCGACG | 0.438 log2 normalized fluorescence
16 | CCGGCTGACAAGTGGGATTAATAGCTAAGATTACTATATCGACG | 0.302 log2 normalized fluorescence
17 | CCGGCTGGCACGTGGTTTTAATAGCTAAGATTACTATATCGACG | 0.67 log2 normalized fluorescence
18 | CCGGCCGACAGCCGGTTTTAATAGCTAAGATTACTATATCGACG | -0.0407 log2 normalized fluorescence
19 | CCGGCCGGCACGTGGTATTAATAGCTAAGATTACTATATCGACG | 0.723 log2 normalized fluorescence

Row | Sequence | binding signal
20 | CCGGCGCTCACGTGGTATTAATAGCTAAGATTACTATATCGACG | 0.815 log2 normalized fluorescence
21 | CCGGCAGACACGTGGTCTTAATAGCTAAGATTACTATATCGACG | 0.904 log2 normalized fluorescence
22 | CCGGCTGACGTCACGTATTAATAGCTAAGATTACTATATCGACG | 0.246 log2 normalized fluorescence
23 | CCGGCCGACATGTAGTATTAATAGCTAAGATTACTATATCGACG | 0.368 log2 normalized fluorescence
24 | CCGGCCAACACGTGGTATTAATAGCTAAGATTACTATATCGACG | 0.937 log2 normalized fluorescence
25 | CCGGCCGACACGTTGTTTTAATAGCTAAGATTACTATATCGACG | 0.661 log2 normalized fluorescence
26 | CCGGCTGAAAGAGAGTATTAATAGCTAAGATTACTATATCGACG | -0.0282 log2 normalized fluorescence
27 | CCGGCTGACTGGAGGTATTAATAGCTAAGATTACTATATCGACG | 0.07 log2 normalized fluorescence
28 | CCGGCTGTCACGTGTTCTTAATAGCTAAGATTACTATATCGACG | 0.848 log2 normalized fluorescence
29 | CCGGCTGGCACGCGGTCTTAATAGCTAAGATTACTATATCGACG | 0.784 log2 normalized fluorescence
30 | CCGGCTACTATGCCATGTTAATAGCTAAGATTACTATATCGACG | 0.159 log2 normalized fluorescence
31 | CCGGCTGAACGAAAGTATTAATAGCTAAGATTACTATATCGACG | 0.0903 log2 normalized fluorescence
32 | CCGGCAAGTTTAAGCCGTTAATAGCTAAGATTACTATATCGACG | 0.00903 log2 normalized fluorescence
33 | CCGGCTGACACGTGCCATTAATAGCTAAGATTACTATATCGACG | 1 log2 normalized fluorescence
34 | CCGGCACACACGTGGTATTAATAGCTAAGATTACTATATCGACG | 0.804 log2 normalized fluorescence
35 | CCGGCGATCACGTGGTATTAATAGCTAAGATTACTATATCGACG | 0.946 log2 normalized fluorescence
36 | CCGGCTGACCACCCGTATTAATAGCTAAGATTACTATATCGACG | 0.348 log2 normalized fluorescence
37 | CCGGCTGACACGTGACGTTAATAGCTAAGATTACTATATCGACG | 0.654 log2 normalized fluorescence
38 | CCGGCTTACACGTGATATTAATAGCTAAGATTACTATATCGACG | 0.75 log2 normalized fluorescence

Row | Sequence | binding signal
39 | CCGGCTAGCACGTGGTATTAATAGCTAAGATTACTATATCGACG | 0.917 log2 normalized fluorescence
40 | CCGGCTGACACGTGGGCTTAATAGCTAAGATTACTATATCGACG | 0.74 log2 normalized fluorescence
41 | CCGGCTGGCACGTGGTGTTAATAGCTAAGATTACTATATCGACG | 0.954 log2 normalized fluorescence
42 | CCGGCTGCCATGTGGTTTTAATAGCTAAGATTACTATATCGACG | 0.633 log2 normalized fluorescence
43 | CCGGCGGGCACGTGGGATTAATAGCTAAGATTACTATATCGACG | 0.986 log2 normalized fluorescence
44 | CCGGCTGACCAGTTGTATTAATAGCTAAGATTACTATATCGACG | 0.159 log2 normalized fluorescence
45 | CCGGCTGTCAAGTGGCATTAATAGCTAAGATTACTATATCGACG | 0.1 log2 normalized fluorescence
46 | CCGGCTGGCACGTGCTATTAATAGCTAAGATTACTATATCGACG | 0.722 log2 normalized fluorescence
47 | CCGGCTGACGCACTGTATTAATAGCTAAGATTACTATATCGACG | 0.457 log2 normalized fluorescence
48 | CCGGCTTACACGTGGCGTTAATAGCTAAGATTACTATATCGACG | 0.878 log2 normalized fluorescence
49 | CCGGCTGAAATCGCGTATTAATAGCTAAGATTACTATATCGACG | 0.18 log2 normalized fluorescence
50 | CCGGCGGACCCGTGGTATTAATAGCTAAGATTACTATATCGACG | 0.439 log2 normalized fluorescence
51 | CCGGCTGACCGGGTGTATTAATAGCTAAGATTACTATATCGACG | 0.119 log2 normalized fluorescence
52 | CCGGCAGCCACGTGGTATTAATAGCTAAGATTACTATATCGACG | 0.908 log2 normalized fluorescence
53 | CCGGCTGACACGTGTAGTTAATAGCTAAGATTACTATATCGACG | 0.834 log2 normalized fluorescence
54 | CCGGCTTACACGTGGTCTTAATAGCTAAGATTACTATATCGACG | 0.679 log2 normalized fluorescence
55 | CCGGCCCCCACGTGGTATTAATAGCTAAGATTACTATATCGACG | 0.854 log2 normalized fluorescence
56 | CCGGCTGTCCCCTGGTATTAATAGCTAAGATTACTATATCGACG | -0.00889 log2 normalized fluorescence
